The panel holds about 83,000 compounds, 20% with a hit somewhere; the sample as a whole holds those more often.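 Method: cells in 96-well plates; compound added at one concentration; 48 h incubation; percent growth measured; values under 10 scored active.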 Active and inactive are the calls of the source.

The subject of this test is MDA-MB-468 breast. The test is described as follows: NCI-60 one-dose screen, 48 h (100 = growth as untreated, 0 = no growth, -100 = all killed). Particulars: 10 µM unless noted.
For `CN(C)/C(N)=N/N=C(\c1ccccc1)c1ccccn1`, the growth is 95.8% (inactive). Consider `Cc1cc[n+](CCCC[n+]2ccc(C)cc2)cc1`, for which the growth is 99% (inactive). In the case of `COc1ccc(C2=NN(C=O)C(c3cccc(Nc4ccnc5cc(Cl)ccc45)c3)C2)cc1` (stereo not given), the growth was -3.92% (active). In the case of `COc1ccc(-n2cc(-c3ccccc3)c3c(SCC(=O)N/N=C/c4ccc([N+](=O)[O-])cc4)ncnc32)cc1` it was 98% (inactive); in that of `CCCCCCCCCCN=C(N)N=C(N)N`, -12.9% (active); in that of `CCCCc1ccc(N=Nc2ccc(OCC[N+](C)(C)C)cc2)cc1`, 4.13% (active).

Take `O=C1c2ccccc2C23C(=C(c4cncnc4)c4ccccc42)CCCN13` (stereo not given): the growth is 93.3% (inactive). Take `CCn1cc(-c2[nH]c(=S)ncc2-c2ccc(Cl)cc2)c(-c2ccc(Br)cc2)n1`: the growth is 121% (inactive).

Take `CC1=C(C(=O)c2ccccc2)C(c2ccc3c(c2)OCO3)NC(=S)N1` (stereo not given): the growth was 54.3% (inactive). As for `CCNC(=O)N1CCc2cc(OC)c(OCCc3ccc(OC)cc3)cc2C1c1ccc(Cl)cc1C` (stereo not given), the growth is -1.44% (active).

As for `S=c1cc(S)c2cc(Br)ccc2[nH]1`, the growth is 104% (inactive).

`O=c1[nH]n(-c2ccccc2)c(=O)cc1Cl`: the growth is 101% (inactive).

With `N/C(=N\O)c1ccncc1`, the growth is 121% (inactive).

Regarding `COc1ccc(Nc2[nH]n3c(=O)cc(C)nc3c2C(N)=O)c(OC)c1`, the growth was 97.3% (inactive).

Regarding `O=c1[nH]c2c(s1)CCCC2CN1CCCCC1` (stereo not given), the growth is 109% (inactive). On to `COc1ccc(/C=C/c2c(C(=O)/C=C/c3ccc(C(F)(F)F)cc3)c(C)nc3ccccc23)cc1`, for which the growth is -54.5% (active). Consider `BrCCCOc1ccc(Oc2ccc(OCCCBr)cc2)cc1`, for which the growth was 97.5% (inactive). In the case of `O=c1nc(NO)[nH]c(=O)n1Cc1ccccc1`, the growth is 107% (inactive). Next, `COc1cc2nc(Cl)nc(Nc3cccc(C4=Nc5c(N)nc(N)nc5NC(c5ccc6c(c5)OCO6)C4)c3)c2cc1OC` (stereo not given): 81.7% (inactive); `Nc1ccc(N=Nc2ccccc2)cc1[N+](=O)[O-]`: -6.35% (active); `FC(F)(F)c1ccc2c(c1)N(CCCN1CCN(C3CC3)CC1)c1ccccc1S2`: 54.1% (inactive). Next, `CC/C=C\C[C@H](O)C/C=C1/C(=O)C=C[C@@H]1C/C=C\CCCC(=O)NC(C)C`: 1.98% (active); `N=C(N)c1ccc(-c2ccc(-c3cncc4ccccc34)s2)s1`: -72% (active); `COc1cc(Br)c(-c2nc(-c3ccccc3)c(-c3ccccc3)n2Cc2ccccc2)cc1OC`: 54% (inactive). `Cc1ccc(NC(=O)c2[nH]c(SCCN(C)C)nc2-c2ccc(F)cc2)cc1Nc1ccc2ncn(C)c(=O)c2c1`: the growth is 92.1% (inactive). Consider `CC1=CC(C)(C)Nc2ccc(Cc3ccc4c(c3)C(C)=CC(C)(C)N4)cc21`, for which the growth was -12.4% (active). As to `CS(=O)(=O)Nc1cc(-c2ccc3ncc(C#N)c(NCc4ccccc4)c3c2)cnc1Cl`, the growth is -53.9% (active).

As for `O=[N+]([O-])c1cccc(-c2ncc(-c3ccc(Cl)cc3Cl)[nH]2)c1`, the growth is 47.6% (inactive). Next, `Cc1nc2ccc(Nc3nc(N4CCOCC4)nc(N4CCN(C)CC4)n3)cc2n1Cc1ccccc1`: 66.8% (inactive); `Cc1nc(O)cc(=O)[nH]1`: 113% (inactive).

`NC(=O)c1cccc(N2Cc3ccccc3OC3=C2C(=O)c2c(O)ccc(O)c2C3=O)c1`: the growth was -21.4% (active). In the case of `CC[C@H](Nc1cc(C)nc(N)n1)c1nc2cccc(NCc3ccc(C(=O)NO)cc3)c2c(=O)n1-c1ccccc1` it was -10.6% (active). In the case of `C=C1C(=O)O[C@H]2[C@H]1CC/C(Cn1cc(CNCCc3c[nH]c4ccccc34)nn1)=C\CC[C@@]1(C)O[C@@H]21` it was 37.3% (inactive); in that of `C=C1C(=O)O[C@H]2[C@H]1CC/C(COC(=O)NCc1c[nH]c3ccc(F)cc13)=C\CC[C@@]1(C)O[C@@H]21`, -58.1% (active). In the case of `COc1ccc(/C=C2\CCC3C(CCCC34OCCO4)C2=O)cc1` (stereo not given), the growth is 70.5% (inactive).

With `C=CCc1cc(Nc2c3ccc(Cl)cc3nc3ccc(OC)cc23)cc(CN(CC)CC)c1O`, the growth was -19.1% (active). In the case of `Brc1cccc(-c2cc(-c3ccc4c(c3)OC=CO4)[nH]n2)c1` it was 33.4% (inactive); in that of `Brc1ccc(Br)nn1`, -85.5% (active). On to `O=c1[nH]ccc2c(S(=O)(=O)N3CCCNCC3)cccc12`, for which the growth was 15.9% (inactive). For the compound `CC1=CC(=O)C(C(C)C)=CC1=Nc1cc(Br)c(O)c(Br)c1`, the growth is 44.7% (inactive).
